Experimental data as given in PubChem BioAssay AID1076 (NMMLSC, 2008).
The source made the active and inactive calls.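 How the source made its calls: active means cell event count below 40, meaning activity score above 60 where score is 100 minus count; inactive means the rest.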

Experiment: LNCaP cell loss by flow event count, confirmation, cytotoxicity control for prostate differentiation activator project, single point (AID 1076);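 further: counts scatter-gated live cells after medium removal discards detached dead cells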
Details: flow cytometry event count, 4 d, at 100 µM, stronger effect = lower value

| SMILES | cell event count |
| --- | --- |
| COc1ccc(Cc2noc(-c3ccc(C)cc3)n2)cc1 | 70 (inactive) |
| Cc1ccc(Cl)cc1N1CCN(C(=O)c2cc3c(=O)n(C)c4ccccc4c3n2C)CC1 | 31 (active) |
| Cc1ccc(-c2noc(CCC(=O)NC3CCN(Cc4ccccc4)CC3)n2)cc1 | 9 (active) |
| CCOC(=O)C1=C(O)CCn2c1nc1ccccc12 | 206 (inactive) |
| O=C(NCCCN1CCN(c2ccccc2F)CC1)C1CCN(S(=O)(=O)N2CCOCC2)CC1 | 156 (inactive) |
| COC(=O)c1cc(-c2ccccc2)sc1NC(=O)c1cc(C)on1 | 10 (active) |
| O=C(NCCc1c[nH]c2ccccc12)C(F)(F)C(F)F | 111 (inactive) |
| COCCn1cc(C(=O)N2CCCC(C)C2)c2c3ccccc3n(C)c2c1=O (stereo unspecified) | 180 (inactive) |
| CCCCCn1c(=N)n(CC(O)COc2ccccc2OC)c2ccccc21 (stereo unspecified) | 20 (inactive) |
| CCOC(=O)C1=C(C)Nc2nc(SC)nn2C1c1ccc(C(=O)OC)cc1 (stereo unspecified) | 326 (inactive) |
| CCCOc1ccc2nc(NC(=O)OC)[nH]c2c1 | 12 (inactive) |
| Cc1ccc2c(c1)NC(=O)C(CC(=O)NCCCN1CCN(c3cc(C)ccc3C)CC1)O2 (stereo unspecified) | 113 (inactive) |
| O=C(NC1CCCC1)C1CCN(S(=O)(=O)c2cccc3cccnc23)CC1 | 371 (inactive) |
| COc1ccc(N2CCN(c3oc(COc4ccccc4Cl)nc3C#N)CC2)cc1 | 214 (inactive) |
| CCn1c(=O)cc(SCC(=O)N2CCN(C3CCCCC3)CC2)c2ccccc21 | 6 (inactive) |
| Cn1nc(-c2ccc(Cl)cc2)c2cc(C(=O)NCCN3CCOCC3)sc21 | 10 (inactive) |
| CCn1c(=O)cc(OCC(=O)NCCCN2CCN(c3cccc(Cl)c3)CC2)c2ccccc21 | 20 (inactive) |
| COC(=O)c1ccccc1S(=O)(=O)N(Cc1cc2cc3c(cc2[nH]c1=O)OCO3)C1CCCCC1 | 8 (inactive) |
| Cc1oc(-c2ccccc2F)nc1CN1CCC(C(=O)NC2CCCCCCC2)CC1 | 6 (inactive) |

| SMILES | cell event count |
| --- | --- |
| O=C(c1ccccc1)c1ccc(N2CCNCC2)cc1 | 135 (inactive) |
| O=C(Cn1c(=O)[nH]c2ccsc2c1=O)NC1CCCCCC1 | 120 (inactive) |
| Cn1c(=O)cc(SCC(=O)NCCCN2CCN(c3ccccc3F)CC2)c2ccccc21 | 166 (inactive) |
| O=C(NCCCN1CCN(c2ccc(F)cc2)CC1)c1cccc(N2CCCC2=O)c1 | 206 (inactive) |
| CC1(C)CC(=O)c2cc(OCC(=O)NCCCN3CCN(c4ccc(F)cc4)CC3)ccc2O1 | 17 (inactive) |
| Cn1c(C(=O)NCCC2=CCCCC2)cc2c(=O)n3ccccc3nc21 | 191 (inactive) |
| Cc1cc(=O)oc(C)c1C(=O)NCCCN1CCN(c2ccc(F)cc2)CC1 | 236 (inactive) |
| Cn1c(C(=O)NCCCN2CCN(c3ccccc3F)CC2)cc2c(=O)[nH]c3ccccc3c21 | 3 (inactive) |
| CCN1CCN(CCNC(=O)C2CCN(Cc3nc(-c4ccc(Cl)cc4)oc3C)CC2)CC1 | 38 (inactive) |
| CCCS(=O)(=O)N1CCCC(C(=O)NCCCN2CCN(c3ccc(F)cc3)CC2)C1 (stereo unspecified) | 49 (inactive) |
| CCc1ccc(-c2nc(CN3CCCC(C(=O)NCCc4ccc(OC)c(OC)c4)C3)c(C)o2)cc1 (stereo unspecified) | 8 (inactive) |
| CCc1ccc(-c2nc(CN3CCC(C(=O)NCCN(CC)c4ccccc4)CC3)c(C)o2)cc1 | 6 (inactive) |
| COC(=O)c1ccccc1NC(=O)CN1CCC(n2nnc3cc(F)ccc32)CC1 | 174 (inactive) |
| Cc1cc(=O)oc(C)c1C(=O)NCCCN1CCN(c2ccccc2F)CC1 | 232 (inactive) |
| Cc1ccc(C)c(N2CCN(CCCNC(=O)Cn3cc4c(n3)CCCCC4)CC2)c1 | 3 (active) |
| CCOC(=O)N1CCC(=C2c3ccc(Cl)cc3CCc3cccnc32)CC1 | 7 (inactive) |
| COc1ccc(-c2cc3c(=O)n(CC(=O)NC4CCN(Cc5ccccc5)CC4)ncn3n2)cc1 | 180 (inactive) |
| Cc1ccc(-c2noc(CCC(=O)NCCCN3CCN(c4cccc(Cl)c4)CC3)n2)cc1 | 22 (inactive) |
| COc1ccc(-c2oc3ncn(CCN4CCOCC4)c(=N)c3c2-c2ccc(OC)cc2)cc1 | 26 (inactive) |

Same assay, conditions: flow cytometry event count, 4 d, event count, at 10 µM, stronger effect = lower value

| SMILES | cell event count |
| --- | --- |
| COc1ccc(Cc2noc(-c3ccc(C)cc3)n2)cc1 | 152 |
| Cc1ccc(Cl)cc1N1CCN(C(=O)c2cc3c(=O)n(C)c4ccccc4c3n2C)CC1 | 10.5 |
| Cc1ccc(-c2noc(CCC(=O)NC3CCN(Cc4ccccc4)CC3)n2)cc1 | 77.5 |
| CCOC(=O)C1=C(O)CCn2c1nc1ccccc12 | 257 |
| O=C(NCCCN1CCN(c2ccccc2F)CC1)C1CCN(S(=O)(=O)N2CCOCC2)CC1 | 108 |
| COC(=O)c1cc(-c2ccccc2)sc1NC(=O)c1cc(C)on1 | 42.5 |
| O=C(NCCc1c[nH]c2ccccc12)C(F)(F)C(F)F | 118 |
| COCCn1cc(C(=O)N2CCCC(C)C2)c2c3ccccc3n(C)c2c1=O (stereo unspecified) | 176 |
| CCCCCn1c(=N)n(CC(O)COc2ccccc2OC)c2ccccc21 (stereo unspecified) | 138 |
| CCOC(=O)C1=C(C)Nc2nc(SC)nn2C1c1ccc(C(=O)OC)cc1 (stereo unspecified) | 178 |
| CCCOc1ccc2nc(NC(=O)OC)[nH]c2c1 | 102 |
| Cc1ccc2c(c1)NC(=O)C(CC(=O)NCCCN1CCN(c3cc(C)ccc3C)CC1)O2 (stereo unspecified) | 152 |
| O=C(NC1CCCC1)C1CCN(S(=O)(=O)c2cccc3cccnc23)CC1 | 182 |
| COc1ccc(N2CCN(c3oc(COc4ccccc4Cl)nc3C#N)CC2)cc1 | 172 |
| CCn1c(=O)cc(SCC(=O)N2CCN(C3CCCCC3)CC2)c2ccccc21 | 402 |
| Cn1nc(-c2ccc(Cl)cc2)c2cc(C(=O)NCCN3CCOCC3)sc21 | 136 |
| CCn1c(=O)cc(OCC(=O)NCCCN2CCN(c3cccc(Cl)c3)CC2)c2ccccc21 | 307 |
| COC(=O)c1ccccc1S(=O)(=O)N(Cc1cc2cc3c(cc2[nH]c1=O)OCO3)C1CCCCC1 | 103 |
| Cc1oc(-c2ccccc2F)nc1CN1CCC(C(=O)NC2CCCCCCC2)CC1 | 90 |

| SMILES | cell event count |
| --- | --- |
| O=C(c1ccccc1)c1ccc(N2CCNCC2)cc1 | 168 |
| O=C(Cn1c(=O)[nH]c2ccsc2c1=O)NC1CCCCCC1 | 118 |
| Cn1c(=O)cc(SCC(=O)NCCCN2CCN(c3ccccc3F)CC2)c2ccccc21 | 210 |
| O=C(NCCCN1CCN(c2ccc(F)cc2)CC1)c1cccc(N2CCCC2=O)c1 | 263 |
| CC1(C)CC(=O)c2cc(OCC(=O)NCCCN3CCN(c4ccc(F)cc4)CC3)ccc2O1 | 112 |
| Cn1c(C(=O)NCCC2=CCCCC2)cc2c(=O)n3ccccc3nc21 | 132 |
| Cc1cc(=O)oc(C)c1C(=O)NCCCN1CCN(c2ccc(F)cc2)CC1 | 100 |
| Cn1c(C(=O)NCCCN2CCN(c3ccccc3F)CC2)cc2c(=O)[nH]c3ccccc3c21 | 93 |
| CCN1CCN(CCNC(=O)C2CCN(Cc3nc(-c4ccc(Cl)cc4)oc3C)CC2)CC1 | 378 |
| CCCS(=O)(=O)N1CCCC(C(=O)NCCCN2CCN(c3ccc(F)cc3)CC2)C1 (stereo unspecified) | 47 |
| CCc1ccc(-c2nc(CN3CCCC(C(=O)NCCc4ccc(OC)c(OC)c4)C3)c(C)o2)cc1 (stereo unspecified) | 144 |
| CCc1ccc(-c2nc(CN3CCC(C(=O)NCCN(CC)c4ccccc4)CC3)c(C)o2)cc1 | 150 |
| COC(=O)c1ccccc1NC(=O)CN1CCC(n2nnc3cc(F)ccc32)CC1 | 112 |
| Cc1cc(=O)oc(C)c1C(=O)NCCCN1CCN(c2ccccc2F)CC1 | 308 |
| Cc1ccc(C)c(N2CCN(CCCNC(=O)Cn3cc4c(n3)CCCCC4)CC2)c1 | 53.5 |
| CCOC(=O)N1CCC(=C2c3ccc(Cl)cc3CCc3cccnc32)CC1 | 192 |
| COc1ccc(-c2cc3c(=O)n(CC(=O)NC4CCN(Cc5ccccc5)CC4)ncn3n2)cc1 | 257 |
| Cc1ccc(-c2noc(CCC(=O)NCCCN3CCN(c4cccc(Cl)c4)CC3)n2)cc1 | 123 |
| COc1ccc(-c2oc3ncn(CCN4CCOCC4)c(=N)c3c2-c2ccc(OC)cc2)cc1 | 237 |
